Source: PubChem (Broad Institute)
A selection: hits, their analogues and other compounds. The true share with any hit is near 4%.
AF4-AF9 inh: blocks AF4 peptide binding to human AF9. inhibition, % at 10 µM. AID 651704. AlphaScreen, biotin-AF4 peptide binding to FLAG-AF9. 350,000 tested, 0.47% active. P42568;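 active = every replicate reaching a set inhibition limit, whatever the replicate mean, cut at about 25% in these data; inconclusive = mean inhibition reaches that limit but some replicates miss it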
DENV2 CPE: DENV2-induced cell death inhibition; 350,000 tested, 1.7% active; DENV2-infected cells, cytopathic effect rescue, plate reader; CPE inhibition, % at 9.99 µM; in the data active = CPE inhibition above about 20%, passing the limit was not always enough; inconclusive = no clear call, values can overlap the other calls; tested in BHK-21 cells
FGF22 binding: binders of recombinant human FGF22 by thermal shift | 340,000 tested, 1.5% active | Q9HCT0 | SYPRO orange fluorescence; percent of sucrose octasulfate shift, DMSO zero | activity (Tm shift, normalised), % at 9.99 µM;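 active = mean Tm shift, scaled 0 neutral to 100 positive control, at about 1.3% or above, every replicate too, limit read from the data; inconclusive = no clear call, values can overlap the other calls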
ERAP1 HTS inh: ERAP1 (human) enzyme inhibition | Q9NZ08 | recombinant ERAP1, Leu-AMC fluorescence, 60 min | inhibition, % at 10.7 µM | 340,000 tested, 0.15% active;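 active = mean replicate inhibition of at least 30%, or all replicates individually reaching that 30% level; inactive = mean below 30% and not every replicate reaching it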
RAD52 inh: inhibitors of human RAD52 DNA annealing. P43351. recombinant RAD52 DNA annealing, FRET fluorescence. inhibition, % at 18.7 µM. 360,000 tested, 0.46% active;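 active = every replicate showing at least 50% inhibition; inconclusive = mean inhibition at least 50% but not in every replicate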
Hits are given with their value; i = inactive; ? = inconclusive; nt = no result shown; ! = a repeat was not active.

SMILES	AF4-AF9 inh	DENV2 CPE	FGF22 binding	ERAP1 HTS inh	RAD52 inh
CO[C@@H]1CN(C)C(=O)c2ccc(NC(=O)Cc3ccccc3)cc2OC[C@H](C)N(CC2CC2)C[C@@H]1C	i	i	i	i	i
O=C(c1cccnc1)N1C[C@H]2[C@@H](c3ccccc31)[C@@H](CO)N2C(=O)Nc1cccc(F)c1	i	i	i	i	i
Cc1ccc(N/C=C2\CCCCC2=O)nc1	i	i	43.2	i	i
CN(C)CC(=O)N[C@H]1CC[C@H](CC(=O)NCc2ccccc2F)O[C@H]1CO	i	i	i	i	i
O=C(C[C@H]1CC[C@@H]2[C@H](COC[C@@H](O)CN2S(=O)(=O)c2ccccc2)O1)NCc1ccc(-c2ccccc2)cc1	i	i	i	i	75
C=CCC[C@@H](Cc1ccc(F)cc1)C(=O)OCCNC(=O)[C@@H](CC=C)CC(=O)N[C@@H](CO)Cc1ccccc1	i	i	i	nt	i
Cc1ccc(S(N)(=O)=O)c(C)c1N1CCCC1=O	i	i	44	i	i
C[C@@H]1CN([C@H](C)CO)S(=O)(=O)c2ccc(C#CC(C)(C)O)cc2O[C@@H]1CN(C)C(=O)C1CCCCC1	i	20	i	i	i
O=C(Nc1cc(F)cc(F)c1)c1sc(Cl)nc1-c1ccccc1	i	68.2	i	i	i
Cc1ccc(-c2nnc(SCC(=O)NC3CCCC3)n2N)cc1	i	i	44	i	i
CCN(C[C@@H]1[C@@H](c2ccc(-c3ccccc3)cc2)[C@H](CO)N1C(C)=O)C(C)=O	i	22.2	i	i	i
COc1ccc2c3c([nH]c2c1)[C@H](CO)N(Cc1cccnc1)CC31CCN(C(=O)c2cccnc2)CC1	i	i	i	i	i
O=c1[nH]c2ccc(Br)cc2c(-c2ccccc2)c1CN1CCOCC1	i	i	i	nt	i
CNC[C@H]1Oc2c(NC(=O)C3CCCCC3)cccc2C(=O)N([C@@H](C)CO)C[C@H]1C	i	i	i	i	i
Cc1ccc(S(=O)(=O)N(C)C[C@H]2OCCCC[C@H](C)Oc3ccc(NC(=O)CCC(F)(F)F)cc3C(=O)N([C@@H](C)CO)C[C@H]2C)cc1	i	i	nt	i	i
CCC(=O)NC[C@H]1[C@@H](c2ccc(C3=CCCC3)cc2)[C@@H](CO)N1C(=O)CC	i	31	nt	i	i
C[C@H](NC(=O)C[C@@H]1C[C@@H]2c3cc(NC(=O)NC4CCCC4)ccc3O[C@@H]2[C@@H](CO)O1)c1ccccc1	i	i	i	i	i
CC(=O)N1[C@@H]2c3cccc(=O)n3C[C@@H]2[C@@H](CO)[C@@H]1C(=O)NCc1ccc(F)cc1	i	?	i	i	i
COc1cccc(-c2cnc3c(NC=O)cc(-c4ccc(N5CCN(C)CC5)cc4)cn23)c1	35.0	i	i	i	i
CO[C@@H]1CN(C)C(=O)c2cc(NC(=O)Nc3ccccc3Cl)ccc2OC[C@@H](C)NC[C@@H]1C	i	i	i	i	i
COc1ccc(NC(=O)c2ccc(NC(=O)c3ccncc3)cc2)cc1	31	i	i	i	i
COc1ccc(C[C@H]2CCc3cnnn3COC[C@H](Cc3ccccc3)NC2=O)cc1	i	i	i	i	i
O=C(CN1CCOCC1)N1CCCCN2[C@@H](CO)[C@H](c3ccc(C#Cc4ccccc4F)cc3)[C@@H]2C1	i	nt	nt	nt	nt
CCCN(C)C[C@@H]1OCCCC[C@@H](C)Oc2ccc(NC(=O)Nc3ccc(C(F)(F)F)cc3)cc2C(=O)N([C@H](C)CO)C[C@@H]1C	i	28	i	i	i
CN(C)CCCNC(=S)N(CCO)Cc1cc2cc3c(cc2[nH]c1=O)OCO3	i	i	i	i	i
SMILES	AF4-AF9 inh	DENV2 CPE	FGF22 binding	ERAP1 HTS inh	RAD52 inh
CN(C)CCCNc1nc2cc(-c3ccn[nH]3)sc2c(=O)n1C	i	i	i	i	i
Cc1ccc(NS(=O)(=O)c2cccc(C(=O)NCC(c3cccs3)N(C)C)c2)cc1 (stereo not drawn)	i	i	42.9	i	i
COc1ccc(N2C(=O)CCC2=O)c(OC)c1	i	i	i	i	i
CCC(=O)N1CC2(C1)[C@H](c1ccccc1)[C@H](CO)N2C(=O)NC(C)C	i	i	nt	i	i
Cc1cc(N2CCOCC2)n2nc(C)c(-c3ccc(Cl)cc3)c2n1	i	i	i	i	i
COc1ccccc1Oc1ccc(NC(=O)c2ccc(Cl)cc2)cc1	i	i	i	i	i
COCC(=O)N1C[C@@H](C)[C@H](OC)CN(C)C(=O)c2cc(NC(=O)C3CCC3)ccc2OC[C@@H]1C	i	23.2	i	i	i
C[C@H](CO)N1C[C@H](C)[C@@H](CN(C)CC2CCCCC2)OCCCC[C@H](C)Oc2ccc(NC(=O)Nc3cccc4ccccc34)cc2C1=O	i	i	1.5	i	i
Cc1noc(C)c1S(=O)(=O)Nc1ccc2c(c1)C(=O)N([C@@H](C)CO)C[C@H](C)[C@@H](CN(C)C(=O)Nc1ccc(C(F)(F)F)cc1)OCCCC[C@H](C)O2	i	i	i	i	i
C[C@H](O)C#Cc1cnc2c(c1)C(=O)N([C@H](C)CO)C[C@H](C)[C@H](CN(C)C(=O)Nc1ccc(F)cc1)O2	i	i	i	i	i
CC(=O)OCC(O)C1(O)CCC2C3CCC4=CC(=O)CCC4(C)C3C(O)CC21C (stereo not drawn)	i	22	i	i	i
CC(C)n1cnnc1SCC(=O)Nc1cccnc1Cl	?	68	i	i	i
CO[C@@H]1CN(C)C(=O)c2ccc(NS(=O)(=O)c3cccc(F)c3)cc2OC[C@@H](C)NC[C@@H]1C	i	71	i	i	i
C[C@@H]1CCCCO[C@H](CN(C)C(=O)NC2CCCCC2)[C@H](C)CN([C@@H](C)CO)C(=O)c2cc(NS(=O)(=O)c3ccc(F)cc3)ccc2O1	i	50.6	i	i	i
CNC[C@@H]1Oc2ccc(NS(=O)(=O)c3ccc(Cl)cc3)cc2C(=O)N([C@H](C)CO)C[C@@H]1C	i	39.2!	i	i	i
C[C@H]1CN([C@@H](C)CO)C(=O)c2cc(-c3ccccc3F)cnc2O[C@@H]1CN(C)C(=O)NC1CCCC1	i	i	i	i	i
O=C(Cc1ccccc1)N1CCN(C(=O)c2ccc([N+](=O)[O-])cc2)CC1	i	i	45.2	i	i
NC(=O)CC(NC(=O)c1ccccc1)c1ccc(NCCc2cccc(F)c2)c([N+](=O)[O-])c1 (stereo not drawn)	i	39.1	i	i	i
C[C@H](CO)N1C[C@H](C)[C@@H](CN(C)C)Oc2cc(C#CC3CC3)ccc2S1(=O)=O	i	i	i	i	i
CNC(=O)C[C@H]1CC[C@@H]2[C@@H](COc3ccc(NC(=O)c4ccccc4Cl)cc3C(=O)N2C)O1	i	31	i	i	i
C=CCC[C@@H](Cc1ccc(F)cc1)C(=O)OC[C@@H](C)NC(=O)[C@@H](CC=C)CC(=O)N[C@H](CO)Cc1ccccc1	i	i	1.4	i	i
Cc1ccc(CNC(=O)CCS(=O)(=O)c2ccc(Br)cc2)cc1	i	i	i	i	i
c1ncc(-c2ccc(C3[C@@H]4CN(Cc5ccc6c(c5)OCO6)C[C@H]3N4)cc2)cn1 (stereo partly drawn)	i	i	nt	i	51.2
